Among the data in PubChem BioAssay (Tox21) are Potency values, retold here.

Records with an inconclusive call do not appear. A call without a number means that no potency is given here. Active and inactive are the calls of the source. Calls come from the whole dose curve.

The first assay in a line: qHTS assay to identify small molecule agonists of the AP-1 signaling pathway - cell viability counter screen (AID 1159525). Note: nearly all actives have a fitted effect of over 55% in size. Note: potency is the fitted concentration of half-maximal effect. As to conditions: ME-180 AP-1-bla cells viability, ATP luminescence, 5 h; series mostly up to 76.8 µM. In a few lines:
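Same-well cytotoxicity counter screen of the Tox21 10K library in ME-180 cells. The readout is ATP-dependent luminescence after 5 h compound treatment. Data are normalised to DMSO and tetra n-octyl ammonium bromide controls.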
For orientation: In qHTS, concentration-response curves come from the screen itself.
In the case of `COC12CC[C@@]3(C[C@@H]1C(C)(O)C(C)(C)C)[C@H]1Cc4ccc(O)c5c4[C@@]3(CCN1CC1CC1)[C@H]2O5` (some centres not stated), the Potency was 54.6 µM (active).
As to `CCOP(=S)(OCC)OC(Cl)C(Cl)(Cl)Cl` (configuration not stated), the Potency result is “inactive”.
Same read-out and setting: in the case of `C[C@H]1CC[C@@H]2[C@@H](C)[C@H]3[C@H](C[C@H]4[C@@H]5CC=C6CC(O[C@@H]7O[C@H](CO)[C@H](O)[C@H](O[C@@H]8O[C@H](CO)[C@@H](O)[C@H](O)[C@H]8O)[C@H]7O[C@H]7O[C@@H](C)[C@H](O)[C@@H](O)[C@H]7O)CC[C@]6(C)[C@H]5CC[C@]34C)N2C1` (some centres not stated) it was 20.1 µM (active).
The same measure, in the same setting: for `C[C@@H]1O[C@@H](O[C@H]2C[C@@H](O)[C@]3(CO)[C@H]4[C@H](O)C[C@]5(C)[C@@H](C6=CC(=O)OC6)CC[C@]5(O)[C@@H]4CC[C@]3(O)C2)[C@H](O)[C@H](O)[C@H]1O` the value was “inactive”.
The same measure, in the same setting: for `CCOC(=O)OC1=C(c2cc(C)ccc2C)C(=O)NC12CCC(OC)CC2` (configuration not stated) the value was “inactive”; for `CCN(CC)C(=S)[S-].CCN(CC)C(=S)[S-].[Zn+2]`, 12.2 µM (active).
On to `Cc1ccc(OP(=O)(Oc2ccccc2)Oc2ccccc2)cc1`, for which the Potency entry is “inactive”.
For the compound `CCOCn1c(-c2ccc(Cl)cc2)c(C#N)c(Br)c1C(F)(F)F`, the Potency result was “inactive”.
The same measure, in the same setting: for `CC(C)OC(=O)C(O)(c1ccc(Cl)cc1)c1ccc(Cl)cc1` the value was 34.7 µM (active); for `COC(=O)N(C(=O)N1CO[C@@]2(C(=O)OC)Cc3cc(Cl)ccc3C2=N1)c1ccc(OC(F)(F)F)cc1`, “inactive”.

Another assay can be described thus: qHTS assay to identify small molecule agonists of the AP-1 signaling pathway (AID 1159526). Particulars: ME-180 (cervical carcinoma) AP-1-bla reporter, beta-lactamase FRET ratio, 5 h; series mostly up to 76.8 µM.
`CCCSP(=O)(OCC)SCCC`: the Potency entry is “inactive”.
Still for that read-out and setting: in the case of `CCCCCCCCCCCCCCCCCCn1cc[n+](C)c1` it was “inactive”.
Still for that read-out and setting: in the case of `COc1cc(C=O)cc2c1[C@H](COC(N)=O)[C@]1(OC(C)=O)ON2C[C@H]2[C@@H]1N2C(C)=O` it was “inactive”; in that of `CN(C)c1ccc(N=Nc2ccccc2)cc1`, “inactive”; in that of `COc1ccc(OC)c(CC(C)N)c1` (configuration not stated), “inactive”.
On the same count and under the same terms, in the case of `CCCCCCCCCCCCCN1CC(C)OC(C)C1` (configuration not stated) it was “inactive”; in that of `O=[N+]([O-])c1ccc2ccc3cccc4ccc1c2c34`, “inactive”; in that of `O=c1c(C2CC(c3ccc(-c4ccc(Br)cc4)cc3)Cc3ccccc32)c(O)sc2ccccc12` (configuration not stated), “inactive”.
As for `Oc1ccc(C(=C(Cl)Cl)c2ccc(O)cc2)cc1`, the Potency result is “inactive”.
For the compound `C[C@@H]1O[C@@H](O[C@H]2C[C@@H](O)[C@]3(CO)[C@H]4[C@H](O)C[C@]5(C)[C@@H](C6=CC(=O)OC6)CC[C@]5(O)[C@@H]4CC[C@]3(O)C2)[C@H](O)[C@H](O)[C@H]1O`, the Potency result is “inactive”.
Consider `CCOC(=O)OC1=C(c2cc(C)ccc2C)C(=O)NC12CCC(OC)CC2` (configuration not stated), for which the Potency result was “inactive”.
Turning to `Cc1ccc(OP(=O)(Oc2ccccc2)Oc2ccccc2)cc1`, the Potency result was “inactive”.
